# Compound activity deposited in PubChem by National Center for Advancing Translational Sciences (NCATS).
# Shiga inhibitor: blocks Shiga toxin action in Vero cells; Vero cells, Shiga toxin protein synthesis inhibition reporter; inhibition, % at 38.7 µM; 290,000 compounds, 9.2% hits; in the data active = inhibition mostly above about 28%, no sharp cut-off; inactive = mostly below about 43%; note: 0% is about no effect
# Pf growth 96h: inhibits malaria parasite growth, 96 h; Potency, µM (highest dose often 28.7 µM), for the others: at the highest dose activity change, negative = inhibition, usual class: inhibitors; 320,000 compounds, 6.9% hits; P. falciparum luciferase reporter growth, 96 h; active = well fitted inhibition curve with a large enough effect; inconclusive = small, poorly fitted or top-dose-only effect, or another doubt; inactive = no such curve, though single readings can be large or run the other way; note: potency is the fitted concentration of half-maximal effect; % is set by controls: 0 for no effect and ±100 for the full control effect
#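 Infected RBCs, 2% Hct / 0.05% parasitemia final; luciferase-reporter P. falciparum; cpd 96 h, 37 C, 5% CO2; luciferase detection reagent; luminescence.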
# Pf growth 48h: P. falciparum growth inhibition at 48 hours (one generation); 310,000 compounds, 5.9% hits; Potency, µM (series often up to 28.7 µM), for inactives: at the highest dose activity change, negative = inhibition, actives largely listed as inhibitors; P. falciparum luciferase growth in erythrocytes, 48 h; active = well fitted inhibition curve with a large enough effect; inconclusive = small, poorly fitted or top-dose-only effect, or another doubt; inactive = no such curve, though single readings can be large or run the other way; note: potency is the fitted concentration of half-maximal effect; % is set by controls: 0 for no effect and ±100 for the full control effect
#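 Growth was read as firefly luciferase luminescence after a 48 h, 37 C, 5% CO2 exposure of compounds to reporter-bearing P. falciparum cultures (0.1% parasitemia, 2% hematocrit final) in Albumax-supplemented RPMI 1640.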
# NS1 function inh: influenza NS1 inhibition. Potency, µM (doses to about 46.1 µM), for inactives: at the highest dose activity, positive = more growth. 270,000 compounds, 0.4% hits. AID 2326; note: potency is the fitted concentration of half-maximal effect; actives are rising curves; nearly all actives have a fitted effect of over 50% in size
#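 OD600 was taken as the measure of yeast growth restored by compound in an NS1-expressing S. cerevisiae strain. Cells had been washed out of glucose medium and diluted 1:100 into galactose -URA medium, pH 6.0.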
# SARS PLpro yeast: inhibitors of SARS-CoV papain-like protease in yeast; 330,000 compounds, 0.19% hits; Potency, µM (series often up to 32.9 µM), for inactives: top-dose activity, positive = growth rescue, actives largely listed as activators; S. cerevisiae expressing SARS-CoV PLpro, growth rescue; note: potency is the fitted concentration of half-maximal effect; 0% is about no effect; nearly all actives have a fitted effect of over 55% in size
# CHX counter: counter-screen for Shiga toxin inhibitors: cycloheximide protein synthesis inhibition | max response, % | 300,000 compounds, 12% hits | cell reporter, cycloheximide protein synthesis inhibition counterscreen; in the data active = max response mostly above about 13%, no sharp cut-off; inactive = mostly below about 14%; note: read at 38.3 µM for the half of the compounds with a filed dose; 0% is about no effect
# An asterisk follows results filed as active; ? = inconclusive; nt = no result given; + = active, no number; [ ] = dose if it differs, or a comment. Most compounds without a hit are left out; they make up all but 21% or so of the library. Unless noted, calls come from the whole dose curve.
SMILES,Shiga inhibitor,Pf growth 96h,Pf growth 48h,NS1 function inh,SARS PLpro yeast,CHX counter
COc1cc2c(cc1OC)-c1c(OC)c(OC)cc3c1[C@H](C2)[N+](C)(C)CC3,-11.7,0.37µM*,?,9.3%,20.9%,-3.6
CN1CCCC(CC2c3ccccc3Sc3ccccc32)C1 (stereo not drawn),nt,?,9.28µM*,nt,nt,nt
O=C(O)c1cc(NC(=O)c2ccccc2[N+](=O)[O-])ccc1O,-5.9,-20.4%,33.6%,2.7%,1.3%,-4.9
COc1ccc(C(=O)COC(=O)Cc2c[nH]c3ccccc23)c(OC)c1,nt,0.3%,-16.1%,nt,-20.0%,nt
COc1ccc(-c2c3c(nc4sc5c(=O)[nH]c(C)nc5c24)CCC3)cc1,-11.6,?,-12.5%,8.5%,-3.7%,-4.0
COc1ccc(-n2c(C)cc(-c3cn4cccc(C)c4n3)c2C)cc1,9.9,?,?,nt,-1.0%,2.1
CCCc1[nH]n(-c2nc3ccccc3s2)c(=O)c1C=NCCN1CCOCC1,27.9,?,15.1%,2.1%,-0.7%,17.5
CCn1cc(CN(C)C(=O)/C=C/c2ccc([N+](=O)[O-])cc2)c(C)n1,16.4,?,7.5%,-6.0%,-8.0%,-0.2
CCn1c(SCc2nc3ccccc3[nH]2)nnc1-c1cnccn1,55.2*,?,37.9%,-9.2%,0.9%,23.0*
CC(/C=C/c1ccccc1F)=N\NC(=O)c1ccc(Cl)cc1,28.6,?,0.0%,6.5%,-1.4%,13.7*
Cc1ccc2[nH]cc(/C=C/c3cc[n+](C)cc3)c2c1,-0.6,?,-0.6%[0.00184 µM],4.5%,-1.0%,-3.8
O=C(NCC1CCCO1)c1ccc(Br)c(S(=O)(=O)N2CCOCC2)c1 (stereo not drawn),nt,1.31µM*,?,nt,-5.4%,nt
CCOC(=O)CNc1c(-c2ccc(OC)cc2)nc2ccc(Cl)cn12,35.6*,?,11.3%,-18.0%,-30.3%,20.4*
COc1ccc(CCNC(=O)c2ccc3c(c2)NC(=O)C(CSCc2cc(C)ccc2C)N3)cc1OC (stereo not drawn),26.0,-1.6%,2.6%,15.2%,-20.4%,-0.5
O=C1c2ccccc2C(=O)c2c1oc(C(F)(F)F)c2C(=O)c1ccccc1,29.9,0.131µM*,?,?,-24.7%,24.5*
O=C1CC(N2CCN(c3ccc(F)cc3)CC2)C(=O)N1c1ccc2c(c1)OCO2 (stereo not drawn),17.9,?,5.8%,1.5%,-1.9%,10.0
CCc1nc(CN2CCCC(C(=O)c3ccc4c5c(cccc35)CC4)C2)c(C)[nH]1 (stereo not drawn),-9.1,1.4%,?,3.3%,5.7%,0.5
CCN(CC)S(=O)(=O)c1cc(NC(=O)CSCc2c(C)noc2C)ccc1C,nt,nt,nt,nt,0.5%,nt
COc1cc2c(cc1OC)CN(C(=O)/C=C/c1cc(OC)c(OC)c(OC)c1)CC2,-4.8,4.65µM*,2.62µM*,-8.5%,-0.9%,4.4
O=C1c2ccccc2NC(c2ccco2)N1O (stereo not drawn),47.1,-11.9%,18.9%,0.4%,-3.6%,9.6
O=C(Nc1cccc(-c2nc3ncccc3o2)c1)c1sc2cc(Cl)ccc2c1Cl,43.7*,78.2%,45.4%,5.3%,1.4%,19.6
CCN(C[C@H]1N[C@@](CC)(C(=O)OC)[C@H]2C(=O)N(Cc3ccccc3)C(=O)[C@@H]12)C(=O)C1CCCCC1,nt,nt,nt,nt,0.3%,nt
CCn1nc(C(=O)Nc2ccc(Cl)c(S(=O)(=O)N3CCOCC3)c2)c2ccccc2c1=O,nt,?,10.4µM*,nt,-0.4%,nt
O=C(NNC(=S)Nc1ccc(Cl)cc1)c1ccccc1,56.9*,16.6%,31.4%,-1.5%,1.5%,27.1*
N#CCn1cc(/C=N/NC(=O)c2cc3c(ccc4ccccc43)o2)c2ccccc21,-4.4,11.7µM*,9.28µM*,12.3%,0.7%,7.4
SMILES,Shiga inhibitor,Pf growth 96h,Pf growth 48h,NS1 function inh,SARS PLpro yeast,CHX counter
O=C(NCc1cccs1)c1cc(C2CC2)on1,64.2*,92.4%,54.2%,10.2%,-1.7%,22.0*
O=C(N/N=C\c1ccc([N+](=O)[O-])o1)c1ccc(O)cc1,nt,-101.5%[12.8 µM],2.28µM*,nt,nt,nt
COc1cc(/C=N/O)ccc1OCc1ccc(Cl)cc1,69.7,19.0%,245.0%,-31.3%,-1.0%,36.7*
CC(C)C[C@H](NC(=O)[C@H](Cc1ccccc1)n1c(=O)[nH]c2ccccc2c1=O)C(=O)N1CCC[C@H]1C(=O)O,1.5,55.0%,0.0%,29.0%,0.2%,-1.7
CCN(CC)C1CCN(C(=O)c2cc(COc3ccc(F)cc3Cl)on2)C1 (stereo not drawn),3.3,-28.0%,-7.0%,3.5%,-1.0%,20.2
Cc1ccc(C)c(CS(=O)(=O)c2cn(CC(=O)N3CCC(C)CC3)c3ccccc23)c1,-8.3,5.22µM*,?,-6.7%,-7.7%,-5.3
CCCc1nc2c(=O)n(C)c(=O)nc-2n(C)n1,-11.6,-1.2%,5.22µM*,nt,-4.7%,-14.3
CCC(=O)N1CCc2cc(S(=O)(=O)N3CCN(c4cc(C)ccc4C)CC3)ccc21,-4.7,10.4µM*,-11.5%,-0.6%,8.2%,14.9
COc1ccccc1CNC(=O)CCS(=O)(=O)Cc1ccc(C)cc1,-7.0,27.1%,7.5%,0.6%,-1.5%,-10.4
COC(=O)c1c(C(=O)OC)c(-c2ccc(C(C)(C)C)cc2)n2c1CS(=O)C2 (stereo not drawn),-9.3,?,10.4µM*,nt,-4.9%,11.2
CCOC(=O)c1c(S(=O)(=O)N2CCCC(C(=O)Nc3ccc(C)cn3)C2)c(C)n(C)c1C (stereo not drawn),-6.1,16.6%,13.1µM*,6.0%,1.4%,-0.5
Cc1ccccc1C=O,nt,-28.0%,6.5%,nt,-2.6%,nt
COc1ccc(CNC(=O)C2CCN(c3nc(-c4ccccc4)nc4c3CCC4)CC2)cc1,8.7,?,1.85µM*,1.9%,1.2%,-0.8
O=C(Cn1cc([N+](=O)[O-])cn1)N1CCN(Cc2ccc3c(c2)OCO3)CC1,-11.0,-7.3%,34.9%,1.2%,0.4%,-2.4
COc1cc2c(cc1OC)C(c1cccc([N+](=O)[O-])c1)N(C(=O)c1ccccc1C(=O)O)CC2 (stereo not drawn),-14.2,18.8%,?,4.1%,-0.6%,-0.6
CCc1cc2c(=O)[nH]c(N3CCCC3)nc2s1,+,88.3%,91.7%,-1.1%,9.2%,27.8*
Cc1ccc(C(=O)NCC(=O)NCCc2ccc(S(N)(=O)=O)cc2)s1,10.1,-21.3%,0.0%,-0.4%,0.7%,-1.0
COc1cccc(-c2cc(C(=O)N3CCc4ccccc4C3)no2)c1,6.2,6.3%,22.3%,-41.2%,-24.0%,17.1*
CSCCC(NC(=O)c1ccccc1)C(=O)NCCc1ccc2c(c1)OCCO2 (stereo not drawn),nt,-29.8%,?,nt,2.1%,nt
Cn1c(CSCc2ccccc2)nnc1SCC(=O)Nc1nccs1,5.4,5.86µM*,?,2.1%,1.1%,3.8
